This note sets out measurements from PubChem BioAssay (NCATS).

Records with an inconclusive call do not appear. Active and inactive are the calls of the source. Unless noted, calls come from the whole dose curve; as a rule, active = well fitted curve in either direction with a large enough effect (not every such curve was filed as active); inconclusive = small, poorly fitted or top-dose-only effect, or another doubt; inactive = flat fitted curve, though single readings scatter.

The target of assay [1] is Lysosomal acid glucosylceramidase (Homo sapiens) (UniProt P04062). The assay is described as follows: Glucocerebrosidase-p2 (AID 348; in the data active = potency below about 10 µM; note: potency is the fitted concentration of half-maximal effect). The following applies: purified GBA, blue fluorogenic substrate, 40 min. In short, it runs like this:
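Compounds titrated from 0.6 nM upwards against 0.2 nM enzyme in pH 5.9 citric acid/KH2PO4, taurocholate, tween-20; blue fluorogenic substrate 80 uM, 40 min room temperature, stopped and read Ex 365/Em 440 for AC50.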

The nature of assay [2]: AP1 Signaling Pathway (AID 357). Note: % is set by controls: 0 for no effect and ±100 for the full control effect. The conditions noted are these: ME-180 AP-1-bla reporter, EGF-induced, beta-lactamase ratio, 5 h; at 7.69 µM (top of the series) unless noted. A digest of the protocol: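 Cells are seeded overnight, exposed to compound titrations and an EC50 level of EGF for 5 hours at 37 °C, then loaded with CCF4 dye for 2.5 hours. Beta-lactamase activity under the AP-1 element is read as a blue/green ratio.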

For assay [3], the target named is Cytochrome P450 1A2 (Homo sapiens) (UniProt P05177). The assay is described as follows: p450-cyp1a2 (AID 410; calls by dose curve; note: potency is the fitted concentration of half-maximal effect;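 for activity change, negative = inhibition: -100% = full effect of reference inhibitor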). The conditions noted are these: recombinant CYP1A2, luciferin-ME demethylation, luminescence; series mostly up to 57 µM. In short, it runs like this: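 20nM CYP1A2 with 100uM Luciferin-ME (at Km) in 100mM KPO4; compound preincubated 10 min, NADPH regeneration added, 60 min at room temperature. Luciferin quantified by luminescence after detection reagent; normalized to 57 uM furafylline.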

Assay [4] is described as follows: NFAT Signaling Pathway (AID 444).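 Note: carbachol stimulus at about its EC50 of 1 µM final; % is set by controls: 0 for no effect and ±100 for the full control effect.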 The following applies: Jurkat NFAT-bla M1, carbachol, beta-lactamase ratio, 5 h; at 7.69 µM (top of the series) unless noted. In short, it runs like this: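 Jurkat cells with NFAT-driven β-lactamase reporter and co-expressed M1 receptor, stimulated with carbachol (final 1 uM, ~EC50), compound titration, 5 h at 37 °C. CCF4 loaded 1 h at RT; 460/530 nm ratio gave %activity and AC50.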

Assay [5] can be described thus: Stat Signaling Pathway (AID 446).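 Note: ME-180 cervical cancer cells given 40 pM IL-6 alongside compound; SIE-controlled beta-lactamase reporter measured as 460/530 nm FRET emission ratio; % is set by controls: 0 for no effect and ±100 for the full control effect.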 The following applies: ME-180 SIE beta-lactamase reporter, IL-6 stimulated, 5 h; at 7.69 µM (top of the series) unless noted. In short, it runs like this: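 ME-180 SIE-bla cells; overnight plating; cpd + IL-6 40 pM, 5 h, 37 C; LiveBLAzer 2.5 h RT; 460/530 nm emission ratio. Normalized to 300 pM IL-6 and 125 nM JAK inhibitor controls.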

Assay [6] has as its target Glucocorticoid receptor (Homo sapiens) (UniProt P04150). Description: GR-EFC Redistribution (AID 451; calls by dose curve; note: potency is the fitted concentration of half-maximal effect). The following applies: CHO-K1 GR-EFC translocation, beta-gal luminescence, 2 h. A digest of the protocol:
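CHO-K1 cells expressing nuclear EA and GR-ED fragments of b-gal; compounds titrated up to 46 uM final, 2 h at 37 C. GR nuclear translocation read as complemented b-gal luminescence after 1 h RT detection.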

Assay [7] concerns the target Mitogen-activated protein kinase 10 (Mus musculus) (UniProt Q61831). Description: JNK3 AlphaScreen Assay (AID 530).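 Note: kinase came from lysate of stimulated human HepG2 cells; signal reports phosphorylation of biotinylated GST-cJun 1-79 at Ser73 with 10 µM ATP; % is set by controls: 0 for no effect and ±100 for the full control effect.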 The following applies: JNK3 lysate, c-Jun phosphorylation; series mostly up to 57.1 µM. A digest of the protocol:
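Pre-activated (IL-1β/TNFα) JNK3 in HepG2 lysates phosphorylates biotin-GST-cJun(1-79), 10 uM ATP; anti-phospho-cJun(Ser73) AlphaScreen read at room temperature, pH 7.6 Tris buffer. Compounds pre-incubated 15 min as titrations.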

Assay [8] has as its target 3',5'-cyclic-AMP phosphodiesterase 4B (Homo sapiens) (UniProt Q07343). Description: qHTS Assay for Inhibitors of PDE-IV (AID 607; active = well fitted activation curve with a large enough effect in the main read-out, with a control signal flat, not every such curve was filed as active; note: % of control where 0% means no effect). The following applies: HEK293 ACTOne CNG channel cells, membrane potential fluorescence; series mostly up to 22.9 µM. A digest of the protocol: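 ACTOne HEK293 cells carry a modified cAMP-gated CNG channel and express endogenous PDE4; plated 1000 cells/well, compounds up to 22.9 uM final. Membrane-potential dye fluorescence (ex 535/em 590) was read; parental cells received 10 uM forskolin + 100 uM RO 20-1724.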
For orientation: Quantitative high-throughput screening tests each substance at several concentrations.

Assay [9] is described as follows: qHTS Assay for Lipid Storage Modulators (AID 1519; calls by dose curve). The following applies: Drosophila S3 cells, BODIPY lipid droplet/cell ratio, laser cytometry, cells loaded with oleic acid; for activity change, negative = inhibition: at 57.5 µM (top of the series). A digest of the protocol: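 Cells seeded at 5,000 per well were treated with compounds over a concentration series and loaded with oleic acid (400 uM, as added). Lipid droplet fluorescence (488 nm excitation, 500-530 nm channel) was read by laser-scanning cytometry and normalized to 20 uM Triacsin C.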

Assay [10] in a line: Primary qHTS for small molecule stabilizers of the endoplasmic reticulum resident proteome: Secreted ER Calcium Modulated Protein (SERCaMP) assay (AID 1508630; active = well fitted curve in the direction sought with a large enough effect; an effect the other way counts as inactive or inconclusive; note: % is set by controls: 0 for no effect and ±100 for the full control effect). The following applies: SH-SY5Y GLuc-SERCaMP (Gaussia luciferase released on ER calcium loss) secretion, thapsigargin, luminescence; series mostly up to 38.4 µM. In short, it runs like this: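 GLuc-SERCaMP-expressing SH-SY5Y cells, pretreated 16 h with compound, are challenged with thapsigargin to empty ER calcium stores; after 4 h, coelenterazine is added directly to the medium and luminescence is imaged.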

Assay [11] addresses Glucocorticoid receptor (Homo sapiens) (UniProt P04150). The assay is described as follows: GR-GFP Redistribution (AID 450;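 active = compounds whose dose series gives a full or clear partial fitted curve of increased nuclear translocation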; note: potency is the fitted concentration of half-maximal effect). The conditions noted are these: U2OS GR-GFP nuclear translocation, laser cytometry, 2 h.
Assay [12] deals with Cytochrome P450 3A4 (Homo sapiens) (UniProt P08684). Description: qHTS Assay for Inhibitors and Substrates of Cytochrome P450 3A4 (AID 884; active = well fitted curve in the direction sought with a large enough effect; an effect the other way counts as inactive or inconclusive; note: potency is the fitted concentration of half-maximal effect; nearly all actives have a fitted effect of over 50% in size). The conditions noted are these: recombinant CYP3A4, Luciferin-PPXE luminescence; series mostly up to 57.1 µM. In short, it runs like this: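 20 nM human CYP3A4 with 25 uM Luciferin-PPXE (at KM) in 200 mM KPO4, preincubated 10 min with compound; NADPH regeneration started a 60 min RT reaction. Luciferin detected by luminescence, normalized to 57 uM ketoconazole as full inhibition.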

The target is the same in assay [13]. Description: qHTS Assay for Activators of Cytochrome P450 3A4 (AID 885; active = well fitted curve in the direction sought with a large enough effect; an effect the other way counts as inactive or inconclusive; note: nearly all actives have a fitted effect of over 65% in size). The following applies: recombinant CYP3A4, Luciferin-PPXE luminescence, 60 min; series mostly up to 57.1 µM. In short, it runs like this: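 20nM CYP3A4 + 25uM Luciferin-PPXE (=KM), 200mM KPO4; cpd 10 min RT; NADPH regen, 60 min RT; stop w/ detection buffer, 20 min; luminescence. Normalized to 57 uM ketoconazole.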

The target of assay [14] is Cytochrome P450 2D6 (Homo sapiens) (UniProt P10635). The assay is described as follows: qHTS Assay for Inhibitors and Substrates of Cytochrome P450 2D6 (AID 891; active = well fitted curve in the direction sought with a large enough effect; an effect the other way counts as inactive or inconclusive; note: potency is the fitted concentration of half-maximal effect; nearly all actives have a fitted effect of over 60% in size). The following applies: recombinant CYP2D6, luciferin-ME EGE luminescence; series mostly up to 57.1 µM. A digest of the protocol: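 Human CYP2D6 (5 nM) with 30 uM Luciferin-ME EGE (at Km) in 100 mM KPO4, compound preincubated 10 min, then NADPH regeneration system for 60 min at room temperature. Luciferin read by luminescence; normalized to 1.43 uM quinidine.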

The target in assay [15] is Cytochrome P450 2C19 (Homo sapiens) (UniProt P33261). Description: qHTS Assay for Inhibitors and Substrates of Cytochrome P450 2C19 (AID 899; active = well fitted curve in the direction sought with a large enough effect; an effect the other way counts as inactive or inconclusive; note: potency is the fitted concentration of half-maximal effect; nearly all actives have a fitted effect of over 60% in size). The following applies: recombinant CYP2C19, luciferin-H EGE luminescence; series mostly up to 57.1 µM. In short, it runs like this: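 5 nM human CYP2C19 with 10uM Luciferin-H EGE (at KM) in 50mM KPO4, compound preincubated 10 min at 37C, then NADPH regeneration for 60 min at 37C. Luciferin read by luminescence after detection reagent; normalized to 57uM ketoconazole as full inhibition.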

Assay [16] is described as follows: Confirmation and Secondary Assay for Modulators of Hemoglobin Beta Chain Splicing at IVS2 654 locus (AID 910; active = well fitted curve in the direction sought with a large enough effect; an effect the other way counts as inactive or inconclusive;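 note: HeLa cells stably carrying EGFP split by mutant beta-globin IVS2-654 intron; % of control where 0% means no effect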). The following applies: HeLa EGFP-654 splicing reporter, GFP fluorescence, 48 h; series mostly up to 38.3 µM. In short, it runs like this: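 HeLa cells stably expressing EGFP interrupted by β-globin IVS2-654 intron, seeded overnight in Opti-MEM/2% FCS, then treated 2 days at 37 °C. Restored splicing read as total peak GFP intensity per well by laser scanning cytometry (488 nm excitation, 500–520 nm emission); 500 nM antisense PNA as control.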

Assay [17] in a line: Confirmation and Secondary Assay for Modulators of Hemoglobin Beta Chain Splicing at IVS2 705 locus (AID 930; active = well fitted curve in the direction sought with a large enough effect; an effect the other way counts as inactive or inconclusive;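 note: HeLa cells stably expressing the EGFP-705 splicing reporter; % of control where 0% means no effect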). The conditions noted are these: HeLa EGFP-705 splicing reporter, GFP fluorescence, 48 h; series mostly up to 38.3 µM. A digest of the protocol: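 Stable HeLa line with EGFP disrupted by mutant beta-globin intron 2 (705). Overnight attachment, then 2 days of compound at 37C, 5% CO2. Signal: peak GFP intensity summed over objects 5-250 µm.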

Setting [18] is: measured here: cell count channel max response.
[19] abbreviates: measured here: lipid channel max response.

Sequence of Cytochrome P450 1A2 (Homo sapiens) (P05177 whole entry, looked up): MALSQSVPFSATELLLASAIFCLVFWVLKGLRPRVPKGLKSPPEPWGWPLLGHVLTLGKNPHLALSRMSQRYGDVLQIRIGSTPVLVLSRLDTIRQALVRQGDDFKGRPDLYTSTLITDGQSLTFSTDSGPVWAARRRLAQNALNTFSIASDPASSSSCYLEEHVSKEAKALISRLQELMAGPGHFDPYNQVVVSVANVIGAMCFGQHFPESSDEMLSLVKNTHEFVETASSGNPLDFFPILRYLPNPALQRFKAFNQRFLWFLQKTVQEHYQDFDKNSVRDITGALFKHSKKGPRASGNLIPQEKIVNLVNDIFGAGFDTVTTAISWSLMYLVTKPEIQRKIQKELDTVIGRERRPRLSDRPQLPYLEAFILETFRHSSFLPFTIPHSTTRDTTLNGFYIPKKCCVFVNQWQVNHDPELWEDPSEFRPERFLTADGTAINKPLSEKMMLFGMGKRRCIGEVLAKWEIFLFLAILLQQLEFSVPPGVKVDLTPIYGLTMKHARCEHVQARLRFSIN
Sequence of 3',5'-cyclic-AMP phosphodiesterase 4B (Homo sapiens) (Q07343 whole entry, looked up): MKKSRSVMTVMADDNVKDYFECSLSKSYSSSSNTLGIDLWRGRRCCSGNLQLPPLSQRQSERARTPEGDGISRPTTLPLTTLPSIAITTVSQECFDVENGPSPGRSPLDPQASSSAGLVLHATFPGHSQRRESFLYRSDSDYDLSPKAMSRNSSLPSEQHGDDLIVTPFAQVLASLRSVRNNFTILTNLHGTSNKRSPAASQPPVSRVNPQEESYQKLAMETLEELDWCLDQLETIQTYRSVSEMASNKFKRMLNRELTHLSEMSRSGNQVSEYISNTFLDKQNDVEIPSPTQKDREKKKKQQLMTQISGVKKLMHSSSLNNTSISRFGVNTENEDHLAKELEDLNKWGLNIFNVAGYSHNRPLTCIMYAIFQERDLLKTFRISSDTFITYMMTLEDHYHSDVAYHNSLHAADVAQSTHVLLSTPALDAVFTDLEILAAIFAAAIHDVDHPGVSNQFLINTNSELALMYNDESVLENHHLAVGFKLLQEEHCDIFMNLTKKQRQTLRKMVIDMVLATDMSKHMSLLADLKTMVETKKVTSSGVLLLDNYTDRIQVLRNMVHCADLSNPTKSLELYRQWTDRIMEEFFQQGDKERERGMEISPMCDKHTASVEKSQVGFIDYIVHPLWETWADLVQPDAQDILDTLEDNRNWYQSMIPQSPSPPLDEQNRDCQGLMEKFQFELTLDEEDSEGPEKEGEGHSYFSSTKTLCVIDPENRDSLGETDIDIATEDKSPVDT
Sequence of Lysosomal acid glucosylceramidase (Homo sapiens) (P04062 whole entry, looked up): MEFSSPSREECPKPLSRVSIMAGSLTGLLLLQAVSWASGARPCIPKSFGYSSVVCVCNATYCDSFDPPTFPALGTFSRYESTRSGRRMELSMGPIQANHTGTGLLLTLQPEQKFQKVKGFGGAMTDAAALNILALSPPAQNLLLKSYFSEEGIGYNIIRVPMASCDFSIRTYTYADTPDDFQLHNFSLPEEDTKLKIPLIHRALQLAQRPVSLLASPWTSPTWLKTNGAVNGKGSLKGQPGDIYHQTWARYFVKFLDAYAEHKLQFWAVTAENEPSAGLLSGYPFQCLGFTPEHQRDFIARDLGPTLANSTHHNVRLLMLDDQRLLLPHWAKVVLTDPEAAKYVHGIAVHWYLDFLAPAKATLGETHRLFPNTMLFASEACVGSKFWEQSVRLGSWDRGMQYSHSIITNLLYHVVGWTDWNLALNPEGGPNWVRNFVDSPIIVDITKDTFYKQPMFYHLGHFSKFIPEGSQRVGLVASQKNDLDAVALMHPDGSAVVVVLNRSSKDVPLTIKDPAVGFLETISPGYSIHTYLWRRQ
Sequence of Glucocorticoid receptor (Homo sapiens) (P04150 whole entry, looked up, the tested form may be a part): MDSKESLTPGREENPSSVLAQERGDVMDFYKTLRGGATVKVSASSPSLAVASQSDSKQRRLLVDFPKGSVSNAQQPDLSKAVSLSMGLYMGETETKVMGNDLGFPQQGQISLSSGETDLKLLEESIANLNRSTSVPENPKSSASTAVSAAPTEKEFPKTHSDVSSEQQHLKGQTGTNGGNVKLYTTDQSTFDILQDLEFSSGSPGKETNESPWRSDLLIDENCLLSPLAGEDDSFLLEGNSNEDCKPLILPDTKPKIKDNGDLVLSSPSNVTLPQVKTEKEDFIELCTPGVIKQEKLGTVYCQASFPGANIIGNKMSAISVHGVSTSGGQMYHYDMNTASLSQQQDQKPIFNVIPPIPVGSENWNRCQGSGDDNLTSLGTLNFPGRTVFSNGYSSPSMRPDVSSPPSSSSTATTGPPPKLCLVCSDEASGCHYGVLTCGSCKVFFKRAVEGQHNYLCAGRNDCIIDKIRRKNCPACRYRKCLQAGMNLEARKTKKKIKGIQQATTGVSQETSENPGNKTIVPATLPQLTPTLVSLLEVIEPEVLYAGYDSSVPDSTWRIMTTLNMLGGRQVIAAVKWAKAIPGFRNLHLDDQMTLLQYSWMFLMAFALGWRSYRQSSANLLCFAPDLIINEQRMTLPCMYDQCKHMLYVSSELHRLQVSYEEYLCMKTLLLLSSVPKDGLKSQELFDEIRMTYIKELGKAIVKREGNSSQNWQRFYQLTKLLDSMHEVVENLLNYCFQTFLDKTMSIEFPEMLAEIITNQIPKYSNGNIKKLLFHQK
Sequence of Cytochrome P450 3A4 (Homo sapiens) (P08684 whole entry, looked up): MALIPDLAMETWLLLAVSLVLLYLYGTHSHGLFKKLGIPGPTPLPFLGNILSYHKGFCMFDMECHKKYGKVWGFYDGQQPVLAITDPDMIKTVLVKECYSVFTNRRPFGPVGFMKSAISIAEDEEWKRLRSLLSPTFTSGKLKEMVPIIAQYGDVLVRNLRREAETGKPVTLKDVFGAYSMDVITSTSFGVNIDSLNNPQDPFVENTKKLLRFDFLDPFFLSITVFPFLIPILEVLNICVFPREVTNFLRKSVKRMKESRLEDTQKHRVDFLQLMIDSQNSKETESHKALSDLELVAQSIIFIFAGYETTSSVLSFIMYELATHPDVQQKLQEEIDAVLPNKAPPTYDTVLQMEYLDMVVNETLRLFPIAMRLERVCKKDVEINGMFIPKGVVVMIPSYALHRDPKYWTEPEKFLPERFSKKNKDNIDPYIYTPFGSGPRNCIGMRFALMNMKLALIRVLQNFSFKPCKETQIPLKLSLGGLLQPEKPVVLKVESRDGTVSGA
Sequence of Cytochrome P450 2C19 (Homo sapiens) (P33261 whole entry, looked up): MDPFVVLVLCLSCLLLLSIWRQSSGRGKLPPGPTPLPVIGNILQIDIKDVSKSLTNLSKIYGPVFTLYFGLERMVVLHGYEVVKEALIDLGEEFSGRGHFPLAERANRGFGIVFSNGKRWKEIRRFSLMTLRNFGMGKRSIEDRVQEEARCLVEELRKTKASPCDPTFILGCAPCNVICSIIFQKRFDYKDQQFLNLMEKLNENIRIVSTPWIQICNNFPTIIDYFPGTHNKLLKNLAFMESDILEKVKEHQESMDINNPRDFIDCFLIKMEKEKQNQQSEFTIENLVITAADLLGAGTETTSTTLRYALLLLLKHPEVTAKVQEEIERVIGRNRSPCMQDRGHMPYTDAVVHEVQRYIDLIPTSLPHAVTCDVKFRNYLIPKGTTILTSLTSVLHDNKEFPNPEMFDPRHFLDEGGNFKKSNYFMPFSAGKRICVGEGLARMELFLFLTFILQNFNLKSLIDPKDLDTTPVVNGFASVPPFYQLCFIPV
Sequence of Cytochrome P450 2D6 (Homo sapiens) (P10635 whole entry, looked up): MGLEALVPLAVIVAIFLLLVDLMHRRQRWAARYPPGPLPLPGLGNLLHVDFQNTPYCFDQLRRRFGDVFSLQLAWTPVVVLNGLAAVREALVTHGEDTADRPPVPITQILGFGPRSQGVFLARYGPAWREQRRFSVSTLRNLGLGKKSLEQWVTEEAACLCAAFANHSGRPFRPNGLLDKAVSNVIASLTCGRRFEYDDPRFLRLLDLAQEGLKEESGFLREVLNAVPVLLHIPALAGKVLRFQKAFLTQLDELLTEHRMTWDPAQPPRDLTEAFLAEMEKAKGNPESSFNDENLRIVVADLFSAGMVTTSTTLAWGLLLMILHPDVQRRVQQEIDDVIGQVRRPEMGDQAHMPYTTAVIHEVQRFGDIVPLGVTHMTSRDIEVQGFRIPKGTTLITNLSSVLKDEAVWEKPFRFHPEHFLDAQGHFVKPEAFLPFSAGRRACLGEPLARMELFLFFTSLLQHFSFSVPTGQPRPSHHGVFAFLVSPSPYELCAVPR

In the case of `COC(=O)N1CCC2(CCN(C(=O)NC(C)C)CC2)CC1`, the Potency in [1] is > 11.4 µM (inactive); in [3] it was 20000 nM (active); in [6], > 46 µM (inactive). Besides, the activity change, negative = inhibition in assay [2] was -1.37% (inactive); in [4] it was -29.8% (inactive); in assay [9], 2.86% (inactive). In assay [5], the activity, negative = inhibition is -1.69% (inactive). The compound was classed as inactive in [7]. Moreover, the Potency entry in [8] and in assay [10] was “inactive” each time. Further, the max response in assay [9] (setting [18]) is 7.58%; in [9] (setting [19]) it was 13.7%.
Turning to `O=C(Nc1cccc(F)c1)N1CC2(CCN(C(=O)c3csnn3)CC2)C1`, the figures for the Potency in assay [1] and in assay [6] were > 11.4 µM (inactive) and > 46 µM (inactive), respectively. For the same compound, the activity change, negative = inhibition in [2] was -24.7% (inactive); in [4], 16.8% (inactive); in assay [9] it was 5.27% (inactive). The Potency result in [3] and in assay [10] was “inactive” in each case. The activity, negative = inhibition in [5] is -8.23% (inactive). Further, the call in [7] was inactive. Besides, the max response in [9] (setting [18]) worked out at 2.11%; in assay [9] (setting [19]), 8.72%.
On to `Cc1cccc(CNc2ccnc(-c3cccnc3)n2)c1`, for which the Potency is > 11.4 µM (inactive) in assay [1]; 126 nM (active) in assay [3]; > 46 µM (inactive) in [11]; > 46 µM (inactive) in [6]; 501 nM (active) in assay [12]; 631 nM (active) in [14]. For the same compound, the Potency in assay [15] is 2.51 µM (active). For the same compound, the activity change, negative = inhibition in [2] is -18.1% (inactive); in assay [4], 10.6% (inactive); in assay [9], 8.22% (inactive). Also, the activity, negative = inhibition in [5] is 1.1% (inactive). Besides, the compound was called inactive in [7], in assay [16] and in [17]. Besides, the Potency entry in assay [13] and in [10] was “inactive” in each case. The max response in assay [9] (setting [18]) was -7.71%; in [9] (setting [19]) it was -5.64%.
For `CS(=O)(=O)N1CCC2(CC1)CN(C(=O)Nc1ccccc1)C2`, the figures for the Potency in assay [1] and in [6] were > 11.4 µM (inactive) and > 46 µM (inactive), respectively. Moreover, the activity change, negative = inhibition was -5.74% (inactive) in [2], 11.2% (inactive) in assay [4] and 4.59% (inactive) in [9]. The Potency entry in assay [3], in assay [8] and in [10] was “inactive” each time. Also, the activity, negative = inhibition in [5] is 8.65% (inactive). Also, the compound was called inactive in assay [7]. Moreover, the max response in assay [9] (setting [18]) amounted to 6.27%; in assay [9] (setting [19]), 16.7%.
Take `CN(C)c1ccc(-c2cncnc2NCc2cccs2)cc1`: the Potency was > 11.4 µM (inactive) in [1]; 398 nM (active) in assay [3]; > 46 µM (inactive) in assay [11]; > 46 µM (inactive) in [6]; 794 nM (active) in assay [12]; 0.631 µM (active) in assay [15]. Also, the activity change, negative = inhibition in assay [2] is -15.1% (inactive); in [4] it was 2.25% (inactive); in assay [9], 7.98% (inactive). The activity, negative = inhibition in assay [5] was -0.237% (inactive). The Potency result in assay [13] and in assay [10] was “inactive” each time. Moreover, the call in assay [16] and in assay [17] was inactive. Besides, the values for the max response in assay [9] (setting [18]) and in assay [9] (setting [19]) were 4.82% and 15.4%, respectively.
`Cc1cnc(CNc2ncncc2-c2ccccc2C(F)(F)F)cn1`: the Potency in assay [1] was > 11.4 µM (inactive); in assay [11], > 46 µM (inactive); in [6], > 46 µM (inactive). For the same compound, the values for the activity change, negative = inhibition in [2], in [4] and in assay [9] were -6.17% (inactive), 2.1% (inactive) and 7.68% (inactive), respectively. Also, the Potency entry in assay [3], in [8], in [13] and in assay [10] was “inactive” each time. Also, the activity, negative = inhibition in [5] is -1.72% (inactive). In addition, the outcome in [7], in assay [16] and in assay [17] was inactive. For the same compound, the max response in assay [9] (setting [18]) was 18.6%; in [9] (setting [19]), 28.1%.
